The campaign covered roughly 5,500 compounds. About 2,000 (36%) were called active. Roughly 18% stayed inconclusive and do not appear here. No stated cut-off is given here; in the data, active means normalized growth mostly below about 0.91 (no sharp cut-off); inconclusive means no clear call, values can overlap the other calls; inactive means mostly above about 0.92. Some of the results follow.
Experiment: chemical genetic growth profiling, strain panel (AID 1159580);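 further: tested at 20 µM; growth read once vehicle control cultures reached saturation at 30 °C; 1 = growth at the plate median or of vehicle wells; lower values mean less growth of the strain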
Conditions: S. cerevisiae deletion strains, growth OD

Measured: normalized growth

NCC1CCCCC1CC(=O)O (centres undefined)
inactive: locus YAL021C, strain ccr4, hits give low values 1.01 | locus YAL026C, strain drs2, hits give low values 1.02 | locus YAL030W, strain snc1, hits give low values 1.03 | locus YBL061C, strain skt5, hits give low values 1.04 | locus YBR009C, strain hhf1, hits give low values 0.988 | locus YBR023C, strain chs3, hits give low values 1.02 | locus YBR171W, strain sec66, hits give low values 1.03 | locus YBR231C, strain swc5, hits give low values 1.01 | locus YBR279W, strain paf1, hits give low values 1.03 | locus YCL011C, strain gbp2, hits give low values 1.02 | locus YCL016C, strain dcc1, hits give low values 1 | locus YCL061C, strain MRC1, hits give low values 1.04 | locus YCL069W, strain vba3, hits give low values 1.02 | locus YCR088W, strain abp1, hits give low values 1.04 | locus YDL005C, strain med2, hits give low values 1.02 | locus YDL040C, strain nat1, hits give low values 1.02 | locus YDR001C, strain nth1, hits give low values 1.02 | locus YDR069C, strain doa4, hits give low values 1.05 | locus YDR137W, strain rgp1, hits give low values 1.03 | locus YDR159W, strain sac3, hits give low values 0.98 | locus YDR195W, strain ref2 0.989 | locus YDR297W, strain sur2, hits give low values 1.05 | locus YDR334W, strain swr1, hits give low values 1.02 | locus YDR335W, strain msn5, hits give low values 1.03 | locus YDR392W, strain spt3, hits give low values 0.95 | locus YEL003W, strain gim4, hits give low values 1.03 | locus YEL037C, strain rad23, hits give low values 1.02 | locus YEL061C, strain CIN8 (second series), hits give low values 1.02 | locus YER015W, strain faa2, hits give low values 1.03 | locus YER016W, strain bim1, hits give low values 1 | locus YER111C, strain swi4, hits give low values 1.01 | locus YER155C, strain BEM2 (second series), hits give low values 1.07 | locus YFR010W, strain ubp6, hits give low values 1.02 | locus YGL167C, strain pmr1, hits give low values 1.03 | locus YGL173C, strain kem1, hits give low values 1.04 | locus YGL227W, strain vid30, hits give low values 1.03 | locus YGL240W, strain doc1, hits give low values 1.04 | locus YGL253W, strain hxk2, hits give low values 1.03 | locus YHR013C, strain ard1, hits give low values 1.02 | locus YHR027C, strain rpn1, hits give low values 1.01 | locus YHR030C, strain SLT2, hits give low values 0.999 | locus YHR079C, strain IRE1, hits give low values 0.997 | locus YHR142W, strain chs7, hits give low values 1.03 | locus YJL092W, strain hpr5, hits give low values 1.03 | locus YJL095W, strain BCK1 (second series), hits give low values 1.02 | locus YJL095W, strain BCK1, hits give low values 0.988 | locus YJL115W, strain asf1, hits give low values 1.03 | locus YJL129C, strain trk1, hits give low values 1.04 | locus YJL154C, strain vps35, hits give low values 1.01 | locus YJL164C, strain tpk1, hits give low values 1.01 | locus YJL166W, strain qcr8, hits give low values 1.05 | locus YJR066W, strain TOR1, hits give low values 0.941 | locus YKL160W, strain elf1, hits give low values 1.04 | locus YKR026C, strain gcn3, hits give low values 1.02 | locus YKR091W, strain srl3, hits give low values 1.02 | locus YLL001W, strain dnm1, hits give low values 1.04 | locus YLL026W, hits give low values 1.01 | locus YLL041C, strain sdh2, hits give low values 1.02 | locus YLR027C, strain aat2, hits give low values 1.04 | locus YLR113W, strain HOG1, hits give low values 0.959 | locus YLR221C, strain rsa3, hits give low values 1 | locus YLR258W, strain gsy2, hits give low values 1.02 | locus YLR262C, strain YPT6 (second series), hits give low values 1.04 | locus YLR320W, strain mms22, hits give low values 1 | locus YLR342W, strain FKS1, hits give low values 1.04 | locus YLR357W, strain rsc2, hits give low values 1.04 | locus YLR370C, strain arc18, hits give low values 1.03 | locus YLR384C, strain iki3, hits give low values 1.02 | locus YML120C, strain ndi1, hits give low values 1.03 | locus YMR058W, strain fet3, hits give low values 1.04 | locus YMR125W, strain sto1, hits give low values 0.985 | locus YMR129W, hits give low values 1.02 | locus YMR205C, strain PFK2, hits give low values 1.04 | locus YMR231W, strain pep5, hits give low values 1.02 | locus YNL071W, strain lat1, hits give low values 1.01 | locus YNL183C, strain NPR1, hits give low values 0.912 | locus YNL209W, strain ssb2, hits give low values 1.03 | locus YNL248C, strain rpa49, hits give low values 1.01 | locus YNL322C, strain KRE1 (second series), hits give low values 1.02 | locus YNR049C, strain mso1, hits give low values 1.02 | locus YOR001W, strain rrp6, hits give low values 1.04 | locus YOR070C, strain gyp1, hits give low values 1.02 | locus YOR080W, strain dia2, hits give low values 1.04 | locus YOR083W, strain WHI5, hits give low values 1.01 | locus YOR106W, strain vam3, hits give low values 1.06 | locus YOR231W, strain MKK1, hits give low values 0.992 | locus YOR265W, strain rbl2, hits give low values 1.03 | locus YOR270C, strain vph1, hits give low values 1.04 | locus YOR290C, strain snf2, hits give low values 1 | locus YPL051W, strain arl3, hits give low values 1.03 | locus YPL078C, strain atp4, hits give low values 1.05 | locus YPL106C, strain sse1, hits give low values 1 | locus YPL240C, strain hsp82, hits give low values 1.02 | locus YPL256C, strain CLN2, hits give low values 0.961

Source: PubChem BioAssay AID1159580 (chemical genetic matrix, 2015)
